According to ChEMBL document CHEMBL3988442, “University of Dundee, Small-Polar-MMV Screening Library” (2021):
For some assays here: Entries with a potency or affinity are not part of this list.

Assays:
Parameters in all cases: scale not given: direction of the effect not stated beside the values
[1] = target: Protein translocase subunit SecA (Escherichia coli (strain K12)) (UniProt P10408); assay: Assay to Identify E. coli SecA ATPase Inhibitors; assay type: functional; conditions: 30 µM
[2] = target: T1, Ubiquitin-activating enzyme e1, putative (Leishmania donovani (strain BPK282A1)) (UniProt E9BSI1); assay: Leishmania donovani Ubiquitin Activating Enzyme (LdE1); assay type: functional; conditions: 30 µM
T1 sequence (whole entry): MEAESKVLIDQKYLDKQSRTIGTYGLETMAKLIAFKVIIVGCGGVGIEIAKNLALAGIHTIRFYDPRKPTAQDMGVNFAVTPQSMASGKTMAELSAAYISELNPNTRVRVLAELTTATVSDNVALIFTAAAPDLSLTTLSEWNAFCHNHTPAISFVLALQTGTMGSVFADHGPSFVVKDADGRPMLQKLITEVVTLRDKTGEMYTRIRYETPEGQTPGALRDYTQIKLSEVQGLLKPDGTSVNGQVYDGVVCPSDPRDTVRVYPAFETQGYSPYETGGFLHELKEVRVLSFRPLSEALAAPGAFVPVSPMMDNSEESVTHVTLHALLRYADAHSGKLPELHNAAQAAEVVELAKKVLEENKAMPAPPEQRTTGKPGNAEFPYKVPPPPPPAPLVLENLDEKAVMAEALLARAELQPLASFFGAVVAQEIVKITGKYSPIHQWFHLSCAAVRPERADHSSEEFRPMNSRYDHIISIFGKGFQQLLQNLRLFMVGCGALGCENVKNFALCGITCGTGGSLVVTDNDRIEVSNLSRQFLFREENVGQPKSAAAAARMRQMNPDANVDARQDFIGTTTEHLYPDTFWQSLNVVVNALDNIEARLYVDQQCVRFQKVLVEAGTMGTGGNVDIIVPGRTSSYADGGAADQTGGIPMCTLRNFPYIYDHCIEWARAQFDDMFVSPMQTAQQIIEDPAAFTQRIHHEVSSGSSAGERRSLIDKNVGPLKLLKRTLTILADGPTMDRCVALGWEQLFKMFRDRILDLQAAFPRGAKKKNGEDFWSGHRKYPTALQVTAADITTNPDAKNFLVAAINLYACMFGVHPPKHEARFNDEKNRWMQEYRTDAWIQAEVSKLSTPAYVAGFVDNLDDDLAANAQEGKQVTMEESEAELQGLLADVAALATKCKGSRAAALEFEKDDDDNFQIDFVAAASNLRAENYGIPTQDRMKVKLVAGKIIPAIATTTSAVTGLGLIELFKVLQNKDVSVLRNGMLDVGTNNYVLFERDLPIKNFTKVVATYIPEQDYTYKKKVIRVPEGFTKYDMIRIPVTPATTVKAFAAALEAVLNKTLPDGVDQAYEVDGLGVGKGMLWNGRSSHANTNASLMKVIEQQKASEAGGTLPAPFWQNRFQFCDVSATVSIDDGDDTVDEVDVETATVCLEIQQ

[3] = target: AMP-activated protein kinase, AMPK (Homo sapiens) (UniProt P54646+O43741+P54619+Q9UGJ0+Q9Y478+Q13131+Q9UGI9); assay: AMP-dependent Kinase enzyme assay. An in vitro enzyme assay that detects ADP turnover that is directly proportional to AMPK activity. This uses naive AMPK that is activated during the assay with MK-8722; assay type: functional; conditions: 30 µM
[4] = target: Sialic acid-binding Ig-like lectin 9 (Homo sapiens) (UniProt Q9Y336); assay: Hs-Siglec9 ALPHAscreen SOP 20170721; conditions: 10 µM
Sequence of Sialic acid-binding Ig-like lectin 9 (Homo sapiens) (Q9Y336 whole entry): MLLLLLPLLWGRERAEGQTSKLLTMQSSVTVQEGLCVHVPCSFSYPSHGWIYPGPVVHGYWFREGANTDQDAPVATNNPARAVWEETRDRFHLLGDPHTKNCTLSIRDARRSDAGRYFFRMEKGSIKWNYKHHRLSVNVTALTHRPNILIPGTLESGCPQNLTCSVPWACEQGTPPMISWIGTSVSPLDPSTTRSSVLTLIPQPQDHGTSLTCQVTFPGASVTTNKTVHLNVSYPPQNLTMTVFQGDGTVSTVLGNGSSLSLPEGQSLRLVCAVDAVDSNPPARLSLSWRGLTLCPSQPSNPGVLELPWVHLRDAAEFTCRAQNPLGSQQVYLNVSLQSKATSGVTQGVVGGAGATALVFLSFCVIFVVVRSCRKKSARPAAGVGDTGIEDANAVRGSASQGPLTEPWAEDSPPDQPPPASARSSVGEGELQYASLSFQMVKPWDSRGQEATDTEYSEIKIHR

Trypanosoma cruzi = assay: Trypanosoma cruzi phosphomannomutase and mannose-1-phosphate guanylyltransferase assay; assay type: functional; conditions: 10 µM
[5] = target: T2, Arginase-2, mitochondrial (Homo sapiens) (UniProt P78540); assay: in vitro enzyme assay to detect the production of urea directly proportional to the activity of Arginase II; assay type: functional; conditions: 33.3 µM; also: in the data most compounds retested in dose-response had high values
T2 sequence (whole entry): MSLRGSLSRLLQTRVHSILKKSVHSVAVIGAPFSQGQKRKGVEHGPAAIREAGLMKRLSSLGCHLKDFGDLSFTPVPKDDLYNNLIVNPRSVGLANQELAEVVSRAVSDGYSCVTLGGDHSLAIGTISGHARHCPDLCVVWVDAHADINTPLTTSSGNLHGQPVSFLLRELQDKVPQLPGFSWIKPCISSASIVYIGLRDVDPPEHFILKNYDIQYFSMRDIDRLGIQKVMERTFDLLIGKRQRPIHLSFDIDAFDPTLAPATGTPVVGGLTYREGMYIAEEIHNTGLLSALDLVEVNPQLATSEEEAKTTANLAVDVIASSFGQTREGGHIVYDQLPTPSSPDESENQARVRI

[6] = target: T3, Proteasome subunit beta (Trypanosoma cruzi) (UniProt O96673); assay: Trypanosoma cruzi proteasome chymotrypsin-like activity (TcProtChymo) assay.; also: in the data most compounds retested in dose-response had high values; assay type: functional; conditions: 9.37 µM
T3 sequence (whole entry): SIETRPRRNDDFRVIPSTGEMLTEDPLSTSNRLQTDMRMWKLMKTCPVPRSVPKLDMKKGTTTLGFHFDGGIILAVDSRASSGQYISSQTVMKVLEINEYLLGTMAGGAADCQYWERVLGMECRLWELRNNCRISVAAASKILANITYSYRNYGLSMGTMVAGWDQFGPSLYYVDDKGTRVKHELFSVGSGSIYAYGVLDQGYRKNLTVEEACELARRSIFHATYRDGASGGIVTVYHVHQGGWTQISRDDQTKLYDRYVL

Homo sapiens = species: Homo sapiens; assay: To identify inhibition of the IFN signalling (Jak-Stat) pathway via expression of an eGFP reporter gene under the control of an IFN-stimulated response element (ISRE) containing MxA promoter.; assay type: functional; conditions: 30 µM
[7] = target: T4, Tyrosyl-tRNA synthetase, putative (Trypanosoma cruzi (strain CL Brener)) (UniProt Q4DSP6); assay: Trypanosoma cruzi tyrosyl tRNA synthetase (TcYRS) _High Tyrosine SOP; assay type: functional; conditions: 30 µM; also: in the data most compounds retested in dose-response had high values
T4 sequence (whole entry): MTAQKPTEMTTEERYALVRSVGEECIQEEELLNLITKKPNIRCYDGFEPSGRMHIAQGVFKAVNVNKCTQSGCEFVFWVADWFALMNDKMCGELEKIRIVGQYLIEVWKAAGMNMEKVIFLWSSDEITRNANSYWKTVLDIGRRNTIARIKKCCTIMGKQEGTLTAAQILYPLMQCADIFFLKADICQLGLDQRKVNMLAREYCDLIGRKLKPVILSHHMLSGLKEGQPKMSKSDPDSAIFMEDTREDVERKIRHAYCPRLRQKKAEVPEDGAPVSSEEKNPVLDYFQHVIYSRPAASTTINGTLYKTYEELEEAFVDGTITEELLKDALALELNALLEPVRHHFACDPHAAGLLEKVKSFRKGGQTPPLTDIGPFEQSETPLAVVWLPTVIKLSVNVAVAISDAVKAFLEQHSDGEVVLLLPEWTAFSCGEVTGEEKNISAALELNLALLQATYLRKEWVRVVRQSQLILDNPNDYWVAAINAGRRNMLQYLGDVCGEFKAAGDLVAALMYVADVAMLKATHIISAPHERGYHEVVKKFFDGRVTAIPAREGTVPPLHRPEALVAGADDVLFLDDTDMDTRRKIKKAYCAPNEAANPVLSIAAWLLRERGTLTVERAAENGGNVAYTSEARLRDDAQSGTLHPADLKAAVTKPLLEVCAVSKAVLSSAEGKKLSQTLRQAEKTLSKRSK

[8] = target: T4, Tyrosyl-tRNA synthetase, putative (Trypanosoma cruzi (strain CL Brener)); assay: Trypanosoma cruzi tyrosyl tRNA synthetase (TcYRS) SOP; assay type: functional; conditions: 30 µM
[9] = target: Chromo domain-containing protein 1 (Saccharomyces cerevisiae (strain ATCC 204508 / S288c) (Baker's yeast)) (UniProt P32657); assay: ScCHD-1 Enzyme Inhibition Assay; assay type: functional; conditions: 30 µM; also: in the data most compounds retested in dose-response had high values
Sequence of Chromo domain-containing protein 1 (Saccharomyces cerevisiae (strain ATCC 204508 / S288c) (Baker's yeast)) (P32657 whole entry, the tested form may be a part): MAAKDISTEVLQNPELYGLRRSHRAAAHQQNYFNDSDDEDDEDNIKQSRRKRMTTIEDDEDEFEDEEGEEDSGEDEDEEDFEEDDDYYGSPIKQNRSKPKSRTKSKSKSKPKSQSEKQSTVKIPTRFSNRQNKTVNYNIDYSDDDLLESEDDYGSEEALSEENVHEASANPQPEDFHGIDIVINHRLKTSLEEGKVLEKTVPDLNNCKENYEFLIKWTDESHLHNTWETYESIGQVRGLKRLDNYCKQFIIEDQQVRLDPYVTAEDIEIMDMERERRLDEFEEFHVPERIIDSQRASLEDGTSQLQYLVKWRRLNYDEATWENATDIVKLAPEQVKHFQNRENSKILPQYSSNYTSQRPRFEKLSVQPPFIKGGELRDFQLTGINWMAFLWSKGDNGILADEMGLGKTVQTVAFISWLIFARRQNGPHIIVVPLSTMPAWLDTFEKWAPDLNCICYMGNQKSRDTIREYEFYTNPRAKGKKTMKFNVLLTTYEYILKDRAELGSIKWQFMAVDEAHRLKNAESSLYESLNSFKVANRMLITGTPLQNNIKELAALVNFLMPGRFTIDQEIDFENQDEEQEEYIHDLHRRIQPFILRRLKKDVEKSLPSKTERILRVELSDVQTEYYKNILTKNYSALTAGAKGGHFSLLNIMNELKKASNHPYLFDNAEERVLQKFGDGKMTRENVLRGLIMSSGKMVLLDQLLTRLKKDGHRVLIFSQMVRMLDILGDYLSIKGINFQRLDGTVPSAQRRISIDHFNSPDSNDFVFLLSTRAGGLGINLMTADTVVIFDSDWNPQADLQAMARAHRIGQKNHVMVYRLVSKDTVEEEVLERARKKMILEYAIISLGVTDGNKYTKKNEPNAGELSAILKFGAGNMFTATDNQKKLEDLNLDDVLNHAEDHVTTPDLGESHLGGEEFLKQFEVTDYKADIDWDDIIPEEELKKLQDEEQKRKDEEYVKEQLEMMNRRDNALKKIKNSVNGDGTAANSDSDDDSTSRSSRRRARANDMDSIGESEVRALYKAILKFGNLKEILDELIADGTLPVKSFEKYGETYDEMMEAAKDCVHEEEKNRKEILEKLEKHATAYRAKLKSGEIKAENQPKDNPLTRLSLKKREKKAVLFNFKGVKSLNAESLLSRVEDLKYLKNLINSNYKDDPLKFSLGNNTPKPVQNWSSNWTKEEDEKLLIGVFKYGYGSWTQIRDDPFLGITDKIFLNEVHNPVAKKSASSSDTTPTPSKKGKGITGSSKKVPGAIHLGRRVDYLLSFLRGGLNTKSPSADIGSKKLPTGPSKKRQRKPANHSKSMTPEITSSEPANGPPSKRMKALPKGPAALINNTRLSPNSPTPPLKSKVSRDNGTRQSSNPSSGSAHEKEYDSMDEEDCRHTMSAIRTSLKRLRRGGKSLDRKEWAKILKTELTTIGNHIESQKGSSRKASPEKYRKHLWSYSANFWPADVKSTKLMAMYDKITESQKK

Sequence of Protein translocase subunit SecA (Escherichia coli (strain K12)) (P10408 whole entry): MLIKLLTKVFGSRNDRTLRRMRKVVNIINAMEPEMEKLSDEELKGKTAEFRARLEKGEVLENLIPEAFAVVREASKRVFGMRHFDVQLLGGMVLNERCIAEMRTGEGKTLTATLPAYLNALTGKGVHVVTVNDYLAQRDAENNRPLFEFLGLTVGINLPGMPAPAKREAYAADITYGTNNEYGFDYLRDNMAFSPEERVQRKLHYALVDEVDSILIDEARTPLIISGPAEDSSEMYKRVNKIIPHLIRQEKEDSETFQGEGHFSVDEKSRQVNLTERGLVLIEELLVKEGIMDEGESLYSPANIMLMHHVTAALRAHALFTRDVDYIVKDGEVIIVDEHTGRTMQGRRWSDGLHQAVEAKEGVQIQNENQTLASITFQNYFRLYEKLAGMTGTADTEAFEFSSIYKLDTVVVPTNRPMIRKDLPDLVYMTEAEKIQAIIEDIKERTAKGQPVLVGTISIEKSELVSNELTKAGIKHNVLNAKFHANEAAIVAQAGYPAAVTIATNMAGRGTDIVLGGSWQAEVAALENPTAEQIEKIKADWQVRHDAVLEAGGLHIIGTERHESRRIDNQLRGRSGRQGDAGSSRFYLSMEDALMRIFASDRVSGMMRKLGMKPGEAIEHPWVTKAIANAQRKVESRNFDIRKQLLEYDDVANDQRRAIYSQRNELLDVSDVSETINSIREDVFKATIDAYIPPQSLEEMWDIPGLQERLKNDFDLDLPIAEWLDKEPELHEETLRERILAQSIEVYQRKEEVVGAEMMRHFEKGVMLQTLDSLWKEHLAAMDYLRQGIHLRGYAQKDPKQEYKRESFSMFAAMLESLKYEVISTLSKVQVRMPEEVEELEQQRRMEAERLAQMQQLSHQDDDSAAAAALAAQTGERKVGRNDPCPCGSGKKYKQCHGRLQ

Structure (SMILES)	Percent Effect [1] [%]	Percent Effect [2] [%]	Percent Effect [3] [%]	Percent Effect [4] [%]	Percent Effect (Trypanosoma cruzi) [%]	Percent Effect [5] [%]	Percent Effect [6] [%]	Percent Effect (Homo sapiens) [%]	Percent Effect [7] [%]	Percent Effect [8] [%]	Percent Effect [9] [%]
Cc1nccnc1N1CCC2(CCCN(C3CCOCC3)C2=O)C1 (configuration not stated)	-7.49	-2.74	0.961	-4.09	-5.56	0	-1.63	27.4	0	-3.7	0.0613
CC(=O)c1cccc(S(=O)(=O)N2CSCC2C(=O)NCC(F)(F)F)c1 (configuration not stated)	-3.05	3.8	7.23	3.21	-0.103	-7.1	10.5	2.46	9.38	22.8	-23.2
Cc1nc(C)n(C2CCCN(C(=O)c3ccc4c(c3)COC4)C2)n1 (configuration not stated)	-2.83	13.5	-5.96	7.05	7.15	2.4	-4.67	6.78	2.97	11	0.576
CCC1CCCCN1C(=O)c1ccc2[nH]nnc2c1 (configuration not stated)	0.483	0	-3.81	-0.908	-1.17	3.33	19.5	1.34	3.96	-11	-1.41
CSCC(CCO)NC(=O)Nc1cc(C)ccc1C (configuration not stated)	-3.37	2.74	0.417	-7.14	-7.83	4.09	15.3	5.34	1.07	5	-3.27
O=C(NCC(Cc1cccc(F)c1)N1CCCC1=O)c1cnccn1 (configuration not stated)	-2.43	2.74	8.47	-6.79	-4.31	3.64	9.94	-2.19	4.3	5	-2.36
O=C(c1cccnc1N1CCOCC1)N1CCCC1Cn1cccn1 (configuration not stated)	-4.57	7.79	5.93	8.78	1.47	0.632	-0.242	-15.5	3.81	2.35	-12
Cc1cnn(C2CN(Cc3nc(C(C)(C)C)no3)C2)c1	-0.455	23.4	-7.8	-0.55	3.56	2.49	7.09	29.8	8.74	14.6	-6.23
COc1ccc(CNC2CCN(CCc3ccncc3)CC2)cc1O	-6.94	16.2	-9.03	9.91	5.27	26.7	10.6	-0.697	-6.93	8.54	-9.05
COc1ccccc1C(=O)N1CCCC1Cn1cc(C)cn1 (configuration not stated)	-3.53	18.9	-13.2	-6.09	-4.25	-2.81	4.68	-3.42	11.3	18.5	-4.38
CC(C)CC(=O)N1CCc2nc(N3CCOCC3)nc(NC(C)C)c2C1	-4.18	2.67	12.4	-0.324	-1.57	2.56	2.03	8.78	9.57	14.1	-8.4
Cc1cnn(CCNCc2ccccc2Oc2cccnc2)c1	-0.645	11.4	-5.35	-0.251	-5.03	-9.25	23.3	6.29	8.33	7.59	-26
CC(=O)N1CCn2cc(CNC(=O)c3cccn3C)nc2C1	-2.25	13.3	8.17	-3.72	-5.32	0.233	2.2	5.97	3.19	14.1	-2.9
NC(=O)CN1CCC(NC(=O)c2ccn(-c3cccc(F)c3)n2)CC1	-1.05	4.17	-2.99	-2.99	-7.68	3.97	11.1	0.719	1.05	-2.56	-2.21
O=c1ccc(-c2cccs2)nn1CN1CCN(Cc2ccccc2)CC1	-4.73	-1.33	2.74	1.22	5.3	-10.4	11.7	20.2	3.17	10.3	-12.8
O=C(Nc1cccc(OCc2cccc(F)c2)c1)C1COCCO1 (configuration not stated)	-6.19	-8	0.056	1.36	-3.41	-0.521	13.2	28	-8.2	-11.1	-6.84
CC(C)c1ccc(OCn2ccc(C(=O)N3CCCC3)n2)cc1	-3.25	10.4	1.81	12.1	6.2	-81.4	12.5	52.2	3.23	8.64	-6.24
COc1ccc(NC(=O)NC(C)(C)c2noc(C)n2)cc1	-5.98	2.74	9.96	-2.01	0.979	5	13.5	7.14	4.3	12.5	-1.95
O=C1COC2(CCN(Cc3ccoc3)CC2)CN1c1ccsc1	0.00228	18.7	6.94	-2.69	-0.591	1.63	14.4	-27.3	7.45	11.5	-2.01
COc1ccc(-n2ccc(C(=O)N3CCN(C)CC3C)n2)cc1 (configuration not stated)	-5.91	10.4	5.54	7.32	0.374	-0.712	-0.676	3.45	8.74	14.6	-5.54
CCc1nccn1C1CCCN(C(=O)c2ccc3c(c2)OCO3)C1 (configuration not stated)	-3.94	-2.6	8.35	-3.25	-3.93	-3.2	1.01	25.9	-1.94	-4.88	-7.3
COC[C@@H]1CC[C@H]2[C@H](CCN2C(=O)c2ccncc2F)O1	-5.45	2.7	-0.0287	17.9	2.05	2.73	-4.21	-15.4	5.38	13.6	-2.68
